The values below come from PubChem BioAssay (NCATS).

Assay [1] concerns the target Thyrotropin receptor (Homo sapiens) (UniProt P16473). The experiment in a line: qHTS Assay for Antagonists of the Thyroid Stimulating Hormone Receptor (AID 488980). Note: series mostly up to about 58 µM; 0% is about no effect. An outline of the steps: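 TSHR-transfected HEK293 cells (2000/well) in HEPES-buffered HBSS with 70 uM RO 20-1724 were stimulated with 4 nM TSH (EC80, final) in the presence of compound. cAMP was measured by HTRF competition after lysis and 30 min at RT.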

Assay [2] deals with ATP-dependent 6-phosphofructokinase (Trypanosoma brucei brucei) (UniProt O15648). The experiment in a line: qHTS Assay to Find Inhibitors of T. brucei phosphofructokinase: hit validation (AID 492961).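 Note: luminescence reports ADP formed as PFK phosphorylates fructose-6-phosphate with ATP; series mostly up to about 51 µM; % is set by controls: 0 for no effect and ±100 for the full control effect.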 An outline of the steps:
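ADP-Glo luminescence read-out of ADP formed by 1.25 nM PFK from 0.1 mM ATP and 0.5 mM F6P (TEA pH 8.0, 45 min, RT). Compounds titrated; activity normalized to no-enzyme and full-enzyme controls.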
(In qHTS, concentration-response curves come from the screen itself.)

In assay [3] the target is Galactokinase (Homo sapiens) (UniProt P51570). The experiment in a line: qHTS Validation Assay for Inhibitors of Human Galactokinase (GALK) (AID 493189). Note: 0% is about no effect. Put shortly:
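GALK (5 nM) with 35 uM ATP and 100 uM galactose in HEPES pH 8.0 with MgCl2, NaCl, DTT and BSA. Reaction ran 1 h at room temperature. Residual ATP read by Kinase-Glo Plus luminescence.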

The nature of assay [4]: Validation screen for small molecules that induce DNA re-replication in SW480 colon adenocarcinoma cells (AID 504364). Note: 0% is about no effect. Put shortly: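 Image-based qHTS: compounds were incubated with SW480 cells for 48 hr, nuclei stained with Hoechst, and per-nucleus fluorescence intensity scanned to flag cells with excess DNA content.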
Assay [5] is described as follows: Inducers of the Endoplasmic Reticulum Stress Response (ERSR) in human glioma: Validation (AID 504836). Note: 0% is about no effect. An outline of the steps: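 ERSR induction read as luciferase luminescence (Bright-Glo, 10 min at room temperature) in stably transfected human U87-MG glioma cells exposed to compounds for 16 h, using GRP78 as sensor.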
Assay [6] addresses Ubiquitin carboxyl-terminal hydrolase 1 (Homo sapiens) (UniProt O94782). Put plainly: Inhibitors of USP1/UAF1: Pilot qHTS (AID 504865). Note: nearly all actives have a fitted effect of over 35% in size. Note: potency is the fitted concentration of half-maximal effect. An outline of the steps:
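USP1/UAF1 complex at 1 nM preincubated 15 min at room temperature with compound, then Ub-Rho substrate added at 150 nM final. Fluorescence (480/540 nm) read kinetically in 50 mM HEPES pH 7.8, 0.5 mM EDTA, 1 mM TCEP, 0.1 mg/ml BSA, 0.01% Tween-20.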

In assay [7] the target is D(1A) dopamine receptor (Homo sapiens) (UniProt P21728). Put plainly: HTS Assay for Allosteric Agonists of the Human D1 Dopamine Receptor: Primary Screen for Agonists (AID 488981). Note: 0% is about no effect. Put shortly:
(§1)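 Calcium flux in an inducible, force-coupled HEK293 Trex D1 line (overnight at 30 C): agonist mode is the 180 s kinetic read after compound; potentiator mode is the following 180 s read after dopamine at EC20.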

The target is the same in assay [8]. The experiment in a line: HTS Assay for Allosteric Agonists of the Human D1 Dopamine Receptor: Primary Screen for Potentiators (AID 488982). Note: 0% is about no effect. Put shortly: as §1
The target is the same in assay [9]. Put plainly: HTS Assay for Allosteric Agonists of the Human D1 Dopamine Receptor: Primary Screen for Antagonists (AID 488983).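 Note: calcium flux response to an EC80 dopamine challenge measured with no-wash dye; % is set by controls: 0 for no effect and ±100 for the full control effect; nearly all actives have a fitted effect of over 65% in size.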 Put shortly:
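Kinetic fluorescence at 1 cycle/sec tracked intracellular calcium in force-coupled, tetracycline-inducible HEK293 T-REx D1 cells. Loss of response to an EC80 dopamine dose, given 180 s after compound, marked antagonists.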

Assay [10] is described as follows: Validation screen for small molecules that induce genotoxicity in human embryonic kidney (HEK293T) cells expressing luciferase-tagged ELG1 (AID 493106). Note: 0% is about no effect. Put shortly:
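Cells were dispensed at 2,000 per well, then 23 nL compound or DMSO was pinned in. After 16 hr at 37 °C and 5% CO2, ONE-Glo reagent was added. Luciferase activity was measured following 30 min at room temperature.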

For assay [11], the target named is ATPase family AAA domain-containing protein 5 (Homo sapiens) (UniProt Q96QE3). The experiment in a line: Validation screen for small molecules that inhibit ELG1-dependent DNA repair in human embryonic kidney (HEK293T) cells expressing luciferase-tagged ELG1 (AID 493107).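 Note: cells co-treated with the DNA-damaging agent 5-fluorouridine alongside compound; series mostly up to about 46 µM; % is set by controls: 0 for no effect and ±100 for the full control effect; inhibitors lower the ELG1-luciferase luminescence signal; nearly all actives have a fitted effect of over 70% in size.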 Put shortly:
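Cells are dispensed in 1536-well format, then 5-fluorouridine and compound are pinned in. After a 16 hr incubation at 37 °C and 5% CO2, ONE-Glo is added and luciferase measured on a CCD imager.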

For assay [12], the target named is Thyrotropin-releasing hormone receptor (Homo sapiens) (UniProt P34981). The experiment in a line: qHTS for Small Molecule Agonists and Allosteric Enhancers of Human TRH Receptor: Validation Screen for Agonists (AID 493127;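 active = calcium activation more than 3 SD above the typical response in the agonist read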;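 note: intracellular calcium rise by fluo-8 fluorescence before TRH EC20 addition; 0% is about no effect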). As to conditions: TRH receptor agonist cell assay; at 2 µM; stronger effect = higher value. Put shortly: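 Compounds are added by online pintool to dye-loaded TRHR cells while fluorescence is recorded every second. A rise in calcium signal during the agonist read marks activation; a later 10 nM TRH addition (EC20) serves the separate enhancer mode.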

The target in assay [13] is Phosphoglycerate kinase, glycosomal (Trypanosoma brucei brucei) (UniProt P07378). Put plainly: qHTS Validation Assay to Find Inhibitors of Phosphoglycerate Kinase (AID 504547).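 Note: control wells lack PGK and mark full inhibition.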 Put shortly:
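Luminescence end-point (Kinase-Glo Plus, 10 min) after a 60 min room-temperature coupled reaction. GAPDH at 100nM final supplies 1,3-BPG to PGK. Buffer: 100mM TEA pH 7.6, 5mM MgCl2, 0.01% Tween-20. Wells lacking PGK served as controls.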

Assay [14] is described as follows: Nrf2 qHTS screen for inhibitors: Validation (AID 493153; active = well fitted inhibition curve with a large enough effect in the main read-out, with a control signal flat, not every such curve was filed as active). The note with it: Potency: luciferase luminescence; viability change: measured here: cytotoxicity max response. An outline of the steps: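 A549 ARE_Fluc, 5% FBS OPTI-MEM; cpd titration, 18-24 h, 37°C/5% CO2. Read 1: CellTiter-Fluor (Ex 405/Em 525), cytotox. Read 2: luciferase lum, Nrf2 activity.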
The target of assay [15] is Peptidyl-prolyl cis-trans isomerase NIMA-interacting 1 (Homo sapiens) (UniProt Q13526). Put plainly: qHTS Validation Assay to Find Inhibitors of Pin1 (AID 504536; active = well fitted inhibition curve with a large enough effect in the polarisation, with a control signal flat, not every such curve was filed as active; the % refers to the polarisation;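 note: 0% = full Pin1 enzyme wells and -100% = no-enzyme wells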). An outline of the steps: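 Fluorescence polarization competition: compounds (titration) displace HiFluor-488-labeled Pin1-1b peptide from Pin1 (0.3 uM final) in pH 7.5 HEPES buffer with DTT, 10 min at room temperature; %Activity normalized to no-enzyme wells, curves fitted.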

The target in assay [16] is Estrogen receptor (Homo sapiens) (UniProt P03372). Put plainly: qHTS assay for small molecule antagonists of estrogen receptor alpha signaling (AID 588513; active = well fitted curve in the direction sought with a large enough effect in the signal ratio, with a control signal flat, not every such curve was filed as active; the % refers to the signal ratio; note: % is set by controls: 0 for no effect and ±100 for the full control effect). An outline of the steps: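 ER-alpha-UAS-bla GripTite HEK 293 cells in 2% charcoal/dextran-treated FBS medium; compounds titrated (1:2, duplicate), then stimulated with 0.5 nM 17-beta-estradiol for 18 h at 37C. CCF4 beta-lactamase fluorescence; Hill-fit IC50 and efficacy.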

Assay [17] shares this target. The experiment in a line: qHTS assay for small molecule agonists of estrogen receptor alpha signaling (AID 588514; calls by dose curve;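 note: 0% = vehicle only and 100% = reference agonist; nearly all actives have a fitted effect of over 70% in size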). An outline of the steps: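 Efficacy is expressed against 20 nM 17-beta-estradiol (100%) and DMSO basal (0%); EC50 from Hill equation. Assay: beta-lactamase reporter in ER-alpha-UAS-bla HEK 293 cells, 18 h compound incubation, CCF4 detection.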
The target of assay [18] is DNA dC->dU-editing enzyme APOBEC-3G (Homo sapiens) (UniProt Q9HC16). Put plainly: qHTS for inhibitors of Vif-A3G interactions: Validation (AID 588379). Note: 0% is about no effect. Put shortly: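 Yellow fluorescence (Ex 488, Em 500-530) of Vif-coexpressing HeLa A3G-eYFP cells, scanned by Acumen cytometer, reports blocked A3G degradation. Cells plated at 700/well overnight at 37 deg C before compound addition, then a further overnight compound incubation at 37 deg C.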

Where “and” joins values, the source holds several entries; their conditions need not be identical. Equal values may be shown once. Inconclusive results are not listed. Calls of active or inactive are those of the source. Unless noted, calls come from the whole dose curve; as a rule, active = well fitted curve in the direction sought with a large enough effect; inconclusive = small, poorly fitted or top-dose-only effect, or another doubt; inactive = no such curve, though single readings can be large; an effect the other way counts as inactive or inconclusive.

ATPase family AAA domain-containing protein 5 (Homo sapiens), sequence (Q96QE3 whole entry, looked up, the tested form may be a part): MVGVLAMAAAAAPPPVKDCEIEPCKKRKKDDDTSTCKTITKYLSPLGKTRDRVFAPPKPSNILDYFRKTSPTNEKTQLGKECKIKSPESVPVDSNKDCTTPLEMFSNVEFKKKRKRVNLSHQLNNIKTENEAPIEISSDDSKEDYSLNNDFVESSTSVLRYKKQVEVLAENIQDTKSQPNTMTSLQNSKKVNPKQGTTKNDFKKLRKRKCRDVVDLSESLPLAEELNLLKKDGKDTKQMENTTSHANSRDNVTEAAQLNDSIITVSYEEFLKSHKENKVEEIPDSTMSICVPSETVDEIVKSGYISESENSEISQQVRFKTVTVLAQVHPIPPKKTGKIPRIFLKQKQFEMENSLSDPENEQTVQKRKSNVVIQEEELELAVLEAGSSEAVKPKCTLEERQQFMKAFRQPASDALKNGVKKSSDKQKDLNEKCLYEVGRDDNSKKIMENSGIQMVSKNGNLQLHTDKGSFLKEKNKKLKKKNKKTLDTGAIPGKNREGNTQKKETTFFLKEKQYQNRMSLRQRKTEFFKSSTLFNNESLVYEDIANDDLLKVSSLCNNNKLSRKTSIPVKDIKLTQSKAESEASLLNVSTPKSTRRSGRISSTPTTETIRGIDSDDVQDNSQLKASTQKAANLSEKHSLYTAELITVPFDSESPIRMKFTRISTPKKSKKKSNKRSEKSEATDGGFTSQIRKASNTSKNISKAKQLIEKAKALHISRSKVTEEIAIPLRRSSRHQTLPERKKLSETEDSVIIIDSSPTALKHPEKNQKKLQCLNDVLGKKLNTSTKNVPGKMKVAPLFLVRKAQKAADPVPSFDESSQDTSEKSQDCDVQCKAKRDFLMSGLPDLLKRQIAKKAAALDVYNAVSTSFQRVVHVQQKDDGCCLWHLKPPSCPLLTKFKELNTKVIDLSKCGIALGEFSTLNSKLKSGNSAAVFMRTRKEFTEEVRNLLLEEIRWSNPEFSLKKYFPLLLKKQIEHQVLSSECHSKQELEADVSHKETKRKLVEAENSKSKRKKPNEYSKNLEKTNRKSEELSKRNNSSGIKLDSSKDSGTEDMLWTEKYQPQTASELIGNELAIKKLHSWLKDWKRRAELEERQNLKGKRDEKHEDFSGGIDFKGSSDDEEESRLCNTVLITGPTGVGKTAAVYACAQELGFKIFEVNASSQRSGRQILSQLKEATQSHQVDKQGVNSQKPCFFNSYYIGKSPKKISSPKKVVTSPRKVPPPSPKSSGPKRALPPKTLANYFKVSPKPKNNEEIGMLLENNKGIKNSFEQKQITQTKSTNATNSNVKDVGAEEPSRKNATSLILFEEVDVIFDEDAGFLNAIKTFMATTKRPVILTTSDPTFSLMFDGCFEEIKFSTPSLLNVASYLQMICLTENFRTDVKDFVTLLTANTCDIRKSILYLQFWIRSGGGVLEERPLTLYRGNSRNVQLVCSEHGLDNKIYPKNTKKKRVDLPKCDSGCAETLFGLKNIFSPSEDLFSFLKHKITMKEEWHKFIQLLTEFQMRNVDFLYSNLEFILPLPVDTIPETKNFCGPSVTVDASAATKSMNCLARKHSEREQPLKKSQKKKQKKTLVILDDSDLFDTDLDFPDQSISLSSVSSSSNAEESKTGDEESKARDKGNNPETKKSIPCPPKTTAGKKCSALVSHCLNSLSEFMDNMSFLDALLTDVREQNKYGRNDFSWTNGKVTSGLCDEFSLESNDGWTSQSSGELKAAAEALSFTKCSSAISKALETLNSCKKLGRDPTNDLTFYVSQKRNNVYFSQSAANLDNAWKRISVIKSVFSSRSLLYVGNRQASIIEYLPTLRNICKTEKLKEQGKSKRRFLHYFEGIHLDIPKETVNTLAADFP
Peptidyl-prolyl cis-trans isomerase NIMA-interacting 1 (Homo sapiens), sequence (Q13526 whole entry, looked up): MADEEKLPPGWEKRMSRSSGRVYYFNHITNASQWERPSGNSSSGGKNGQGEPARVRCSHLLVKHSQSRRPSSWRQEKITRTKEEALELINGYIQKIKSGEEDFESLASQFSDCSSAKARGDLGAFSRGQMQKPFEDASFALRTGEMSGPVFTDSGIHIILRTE
Phosphoglycerate kinase, glycosomal (Trypanosoma brucei brucei), sequence (P07378 whole entry, looked up): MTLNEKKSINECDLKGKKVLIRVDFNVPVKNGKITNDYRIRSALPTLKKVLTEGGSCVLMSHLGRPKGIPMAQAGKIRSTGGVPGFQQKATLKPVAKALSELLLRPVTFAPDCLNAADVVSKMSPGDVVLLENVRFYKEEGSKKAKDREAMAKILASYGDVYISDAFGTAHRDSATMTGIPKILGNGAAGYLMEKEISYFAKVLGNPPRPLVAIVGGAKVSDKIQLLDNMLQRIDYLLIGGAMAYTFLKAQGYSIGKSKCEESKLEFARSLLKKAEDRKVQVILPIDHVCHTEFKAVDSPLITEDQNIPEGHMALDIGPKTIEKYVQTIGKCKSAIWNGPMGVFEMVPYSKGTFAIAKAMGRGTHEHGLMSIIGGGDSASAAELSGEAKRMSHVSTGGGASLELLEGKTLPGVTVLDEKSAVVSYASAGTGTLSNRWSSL
D(1A) dopamine receptor (Homo sapiens), sequence (P21728 whole entry, looked up): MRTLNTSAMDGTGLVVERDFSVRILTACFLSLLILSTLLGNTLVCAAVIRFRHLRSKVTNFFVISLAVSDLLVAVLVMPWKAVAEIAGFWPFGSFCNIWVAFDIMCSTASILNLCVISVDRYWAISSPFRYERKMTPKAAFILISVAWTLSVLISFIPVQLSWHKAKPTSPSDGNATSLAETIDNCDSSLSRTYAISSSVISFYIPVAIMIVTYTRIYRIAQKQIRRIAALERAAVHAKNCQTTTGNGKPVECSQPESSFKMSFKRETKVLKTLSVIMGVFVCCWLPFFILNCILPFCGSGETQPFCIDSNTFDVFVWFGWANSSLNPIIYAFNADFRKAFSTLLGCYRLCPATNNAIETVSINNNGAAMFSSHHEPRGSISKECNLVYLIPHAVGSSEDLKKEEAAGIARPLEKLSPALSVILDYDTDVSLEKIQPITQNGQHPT
Estrogen receptor (Homo sapiens), sequence (P03372 whole entry, looked up): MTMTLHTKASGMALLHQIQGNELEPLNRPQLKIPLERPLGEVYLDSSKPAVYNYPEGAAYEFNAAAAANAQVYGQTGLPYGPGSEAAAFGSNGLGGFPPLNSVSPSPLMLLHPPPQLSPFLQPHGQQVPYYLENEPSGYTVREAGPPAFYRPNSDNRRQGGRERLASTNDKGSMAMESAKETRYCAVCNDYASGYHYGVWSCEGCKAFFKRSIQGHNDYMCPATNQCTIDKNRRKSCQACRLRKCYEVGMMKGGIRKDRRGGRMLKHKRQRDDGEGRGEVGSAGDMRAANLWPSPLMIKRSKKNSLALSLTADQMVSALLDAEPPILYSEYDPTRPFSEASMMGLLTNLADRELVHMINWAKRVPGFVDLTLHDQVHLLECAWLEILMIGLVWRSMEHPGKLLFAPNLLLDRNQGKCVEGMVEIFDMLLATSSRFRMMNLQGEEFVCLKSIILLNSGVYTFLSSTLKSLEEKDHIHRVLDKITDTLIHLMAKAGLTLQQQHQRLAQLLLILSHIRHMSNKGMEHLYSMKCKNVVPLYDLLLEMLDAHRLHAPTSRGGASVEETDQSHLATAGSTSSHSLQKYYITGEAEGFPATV
Thyrotropin-releasing hormone receptor (Homo sapiens), sequence (P34981 whole entry, looked up): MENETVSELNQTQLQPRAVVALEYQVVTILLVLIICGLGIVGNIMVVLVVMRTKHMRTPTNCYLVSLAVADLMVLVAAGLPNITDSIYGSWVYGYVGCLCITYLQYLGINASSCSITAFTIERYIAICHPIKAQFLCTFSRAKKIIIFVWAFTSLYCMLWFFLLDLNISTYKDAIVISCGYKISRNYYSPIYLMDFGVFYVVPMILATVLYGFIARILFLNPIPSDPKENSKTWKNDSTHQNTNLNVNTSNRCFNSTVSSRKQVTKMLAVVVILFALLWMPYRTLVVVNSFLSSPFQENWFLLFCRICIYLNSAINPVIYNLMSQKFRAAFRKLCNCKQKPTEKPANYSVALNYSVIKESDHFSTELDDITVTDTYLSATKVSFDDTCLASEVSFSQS
Galactokinase (Homo sapiens), sequence (P51570 whole entry, looked up): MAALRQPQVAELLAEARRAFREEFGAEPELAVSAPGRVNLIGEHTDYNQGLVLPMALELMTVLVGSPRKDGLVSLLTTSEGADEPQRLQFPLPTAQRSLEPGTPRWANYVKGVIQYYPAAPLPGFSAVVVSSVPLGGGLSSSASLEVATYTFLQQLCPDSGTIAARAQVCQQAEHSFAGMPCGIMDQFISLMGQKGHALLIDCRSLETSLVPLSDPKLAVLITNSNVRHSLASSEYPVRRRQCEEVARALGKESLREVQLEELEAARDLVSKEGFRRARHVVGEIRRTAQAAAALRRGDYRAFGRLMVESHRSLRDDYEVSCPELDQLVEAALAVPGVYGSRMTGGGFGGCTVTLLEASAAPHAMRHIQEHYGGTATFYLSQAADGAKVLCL
Thyrotropin receptor (Homo sapiens), sequence (P16473 whole entry, looked up): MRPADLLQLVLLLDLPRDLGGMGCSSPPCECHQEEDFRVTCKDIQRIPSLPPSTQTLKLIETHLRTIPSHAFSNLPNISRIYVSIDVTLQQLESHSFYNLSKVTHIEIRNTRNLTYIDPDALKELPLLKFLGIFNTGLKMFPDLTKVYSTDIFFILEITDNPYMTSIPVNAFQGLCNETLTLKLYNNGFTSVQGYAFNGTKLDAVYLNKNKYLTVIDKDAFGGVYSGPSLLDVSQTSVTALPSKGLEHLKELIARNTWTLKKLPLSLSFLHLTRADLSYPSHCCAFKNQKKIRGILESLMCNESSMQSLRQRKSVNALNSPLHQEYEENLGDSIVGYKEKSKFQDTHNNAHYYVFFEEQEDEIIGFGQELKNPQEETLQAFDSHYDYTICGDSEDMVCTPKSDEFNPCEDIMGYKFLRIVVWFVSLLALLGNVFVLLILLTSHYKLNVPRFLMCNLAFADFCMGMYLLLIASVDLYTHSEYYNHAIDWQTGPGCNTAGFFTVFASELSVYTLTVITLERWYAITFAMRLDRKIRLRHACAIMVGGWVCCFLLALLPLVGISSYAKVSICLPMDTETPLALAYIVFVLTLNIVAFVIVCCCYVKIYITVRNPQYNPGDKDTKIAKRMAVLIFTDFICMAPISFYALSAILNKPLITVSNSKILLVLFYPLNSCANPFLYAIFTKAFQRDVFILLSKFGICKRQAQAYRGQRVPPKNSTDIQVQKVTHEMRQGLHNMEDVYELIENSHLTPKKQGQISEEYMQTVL

On to `CC[N+](CC)(CC)CC`, for which the call in [1], in [2], in assay [3] and in assay [5] was inactive. Moreover, the Potency entry in assay [4] and in [6] was “inactive” in each case.

In the case of `COC[C@H]1OC(=O)c2coc3c2[C@@]1(C)C1=C(C3=O)C2CCC(=O)[C@@]2(C)C[C@H]1OC(C)=O` (stereo partly drawn), the outcome in assay [1] and in assay [3] was inactive. For the same compound, the Potency entry in [7], in assay [8], in assay [9], in [10], in assay [11] and in assay [4] was “inactive” in each case. Further, the Potency result in assay [13] and in assay [6] was “inactive” each time. Besides, the activation in assay [12] was 0.25% (inactive).

As to `CCCC(C)(COC(N)=O)COC(=O)NC(C)C` (stereo not drawn), the compound was called inactive in assay [1], in [3] and in assay [16]. The Potency result in assay [7], in assay [8], in assay [9], in [10], in assay [11] and in assay [14] was “inactive” throughout. Further, the Potency result in assay [4], in [15], in [13], in [6] and in assay [17] was “inactive” in each case. The activation in assay [12] is -0.188% (inactive). The viability change in assay [14] came out at 5.42%.

Regarding `CCCN1CCC[C@@H]2Cc3nc(N)ncc3C[C@H]21`, the call in assay [1] and in [3] was inactive. Also, the Potency entry in [7], in [8], in [9], in assay [10], in [11] and in assay [14] was “inactive” throughout. The Potency entry in [4], in assay [15], in assay [13] and in assay [6] was “inactive” in each case. Besides, the activation in assay [12] is 0.562% (inactive). Moreover, in [14], the viability change was found to be 1.56%.

For `Cc1ccc(S(=O)(=O)N[C@@H](CCCCN)C(=O)CCl)cc1`, the result in assay [1], in assay [3] and in assay [5] was inactive. In addition, the Potency result in assay [7], in assay [8], in assay [9], in assay [10], in [14] and in [4] was “inactive” throughout. Further, the Potency entry in [15] and in assay [13] was “inactive” each time. For the same compound, in assay [12], the activation is -0.625% (inactive). For the same compound, in assay [14], the viability change is -2.81%. For the same compound, in assay [6], the Potency was 50.1 µM (active) and 39.8 µM (active).

As to `CC(=O)[C@H]1CC[C@H]2[C@@H]3CC[C@H]4C[C@H](O)CC[C@]4(C)[C@H]3C(=O)C[C@]12C`, the Potency result in [7], in [8], in assay [9], in [10], in assay [11] and in [4] was “inactive” each time. In addition, the Potency entry in assay [15], in assay [13] and in assay [6] was “inactive” each time. Besides, the result in assay [2] and in assay [3] was inactive. The activation in assay [12] was 1.5% (inactive).

For the compound `N#CC(C#N)=Cc1ccc(O)c(O)c1`, the outcome in assay [1], in [3], in assay [5] and in [18] was inactive. In addition, the Potency entry in assay [7], in assay [9], in assay [10], in assay [11], in assay [14] and in [4] was “inactive” throughout. The Potency result in assay [15], in [13] and in assay [6] was “inactive” each time. Further, the activation in assay [12] was 1.19% (inactive). In [14], the viability change is -7.57%.

On to `Cc1cccc(C)c1NC(=O)CN1CCCC1=O`, for which the Potency result in assay [7], in assay [8], in assay [9], in [10], in assay [11] and in [14] was “inactive” in each case. The Potency entry in assay [13] and in [6] was “inactive” in each case. Moreover, the viability change in assay [14] is -4.1%. In addition, the compound was classed as inactive in [5].
